# Assay results from PubChem BioAssay (EPA / NIEHS).
# Activity calls are given as the source filed them. Rule for the calls: active = hit-call score of the fitted dose curve at least 0.9, where 1 is the maximum; inactive = score below 0.9.
# Experiment: CCTE_Shafer_MEA_acute_spike_number: CCTE's Neural Acute Assay for Total Number of Spikes, Shafer Lab (AID 2284008);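 for AC50: curve fitted for decrease in spike count so AC50 reflects inhibitors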
# In short: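 Primary rat cortical neurons on 16-electrode MEA wells; on DIV 13 or 15, 40-min baseline then 40-min recording with compound (0.03-40 uM) at 37 C. Spikes detected at 8x rms noise; percent change versus baseline, DMSO as negative control.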
Structure (SMILES),outcome,AC50
OCC(CO)n1cnc(-c2ccc(F)cc2)c1-c1ccnc(Oc2ccccc2)n1,inactive,
CN(C)C(=O)NC1(c2ccccc2)CCN(CC[C@@]2(c3ccc(F)c(F)c3)CN(C(=O)c3ccccc3)CCO2)CC1,,4.16 µM (active)
COc1ccc(OC(F)(F)F)cc1CN[C@H]1CCCN[C@H]1c1ccccc1,,1.72 µM (active)
CC(C)NCC(O)c1ccc(O)c(O)c1 (centres undefined),inactive,
CC(C)COC(=O)CCCCC(=O)OCC(C)C,inactive,
O=C(N[C@@H](c1ccccc1)[C@@H]1CCCCN1)c1cccc(C(F)(F)F)c1Cl,,4.39 µM (active)
c1ccc2occc2c1,inactive,
CN(C)C(=O)NC1(c2ccccc2)CCN(CCC[C@]2(c3ccc(Cl)c(Cl)c3)CCCN(C(=O)c3ccccc3)C2)CC1,inactive,
O=C(O)CN(CC(=O)O)CC(=O)O,inactive,
CCCC(=O)O,inactive,
Oc1ccc(O)cc1,inactive,
CC(N)=O,inactive,

# Experiment: CCTE_Shafer_MEA_acute_firing_rate_mean: CCTE's Neural Acute Assay for Mean Firing Rate, Shafer Lab (AID 2284009);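 note: analyzed for loss of signal so actives lower firing rate relative to DMSO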
# In short: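 Rat cortical neuron cultures matured to DIV 13 or 15, equilibrated 20 min at 37 C, then recorded 40 min for baseline. Compound (0.03-40 uM) added and a further 40 min recorded; percent change in mean firing rate calculated per well.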
Structure (SMILES),outcome,AC50
OCC(CO)n1cnc(-c2ccc(F)cc2)c1-c1ccnc(Oc2ccccc2)n1,inactive,
CN(C)C(=O)NC1(c2ccccc2)CCN(CC[C@@]2(c3ccc(F)c(F)c3)CN(C(=O)c3ccccc3)CCO2)CC1,,4.14 µM (active)
COc1ccc(OC(F)(F)F)cc1CN[C@H]1CCCN[C@H]1c1ccccc1,,1.73 µM (active)
CC(C)NCC(O)c1ccc(O)c(O)c1 (centres undefined),inactive,
CC(C)COC(=O)CCCCC(=O)OCC(C)C,inactive,
O=C(N[C@@H](c1ccccc1)[C@@H]1CCCCN1)c1cccc(C(F)(F)F)c1Cl,,4.39 µM (active)
c1ccc2occc2c1,inactive,
CN(C)C(=O)NC1(c2ccccc2)CCN(CCC[C@]2(c3ccc(Cl)c(Cl)c3)CCCN(C(=O)c3ccccc3)C2)CC1,inactive,
O=C(O)CN(CC(=O)O)CC(=O)O,inactive,
CCCC(=O)O,inactive,
Oc1ccc(O)cc1,inactive,
CC(N)=O,inactive,

# Experiment: CCTE_Harrill_HTTr_Viability_MCF7: CCTE's 6-hour Cell Viability Assessment for the High-Throughput Transcriptomics (HTTr) Platform, in MCF-7 cells cultured in DMEM + 10% fetal bovine serum, Harrill Lab (AID 2284010)
# In short: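 Eight-point concentration series, six-hour exposure. Propidium iodide exclusion imaged to assess membrane integrity as a cytotoxicity readout; bidirectional fitting was done with DMSO as negative control and activity baseline.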
row,Structure (SMILES),outcome
1,CC(C)c1cccc(C(C)C)c1NC(=O)NS(=O)(=O)c1cc(C(C)(C)O)co1,inactive
2,CCCCCCCC(=O)OC,inactive
3,CN(C)C(=O)NC1(c2ccccc2)CCN(CC[C@@]2(c3ccc(F)c(F)c3)CN(C(=O)c3ccccc3)CCO2)CC1,inactive
4,COc1ccc(OC(F)(F)F)cc1CN[C@H]1CCCN[C@H]1c1ccccc1,inactive
5,CC(=O)OCC(COC(C)=O)OC(C)=O,inactive
6,COc1ccc(C(=O)Nc2nc3ccccc3c(NCc3ccccc3)c2C#N)cc1,inactive
7,CO[C@@H]1COCC[C@@H]1N[C@@H]1CC[C@@](C(=O)N2CCc3ncc(C(F)(F)F)cc3C2)(C(C)C)C1,inactive
8,Oc1ccccc1O,inactive
9,CCCCOC(=O)CCCCC(=O)OCCCC,inactive
10,C=CCc1ccc(OC)c(OC)c1,inactive
11,Cc1occc(=O)c1O,inactive
12,NC1CCCCC1,inactive
13,O=C1c2c(O)cccc2Cc2cccc(O)c21,inactive
14,CC(=O)OC1CC(C)OC(C)O1 (centres undefined),inactive
15,O=C(O)c1[nH]n(-c2ccc(S(=O)(=O)O)cc2)c(=O)c1N=Nc1ccc(S(=O)(=O)O)cc1,inactive
16,CC(C)COC(=O)CCCCC(=O)OCC(C)C,inactive
17,O=C(N[C@@H](c1ccccc1)[C@@H]1CCCCN1)c1cccc(C(F)(F)F)c1Cl,inactive
18,O=[Si]=O,inactive
19,c1ccc2occc2c1,inactive
20,O=C1NC(=O)C(c2ccccc2)(c2ccccc2)N1,inactive
21,O=C1O[C@H]([C@H](O)CO)C(O)=C1O,inactive
22,CN(C)C(=O)NC1(c2ccccc2)CCN(CCC[C@]2(c3ccc(Cl)c(Cl)c3)CCCN(C(=O)c3ccccc3)C2)CC1,inactive
23,CCCC[C@H]1CN(CC2CCOCC2)C(=O)OC12CCN(C1(C)CCN(C(=O)c3c(C)ncnc3C)CC1)CC2,inactive
24,COC(=O)CCCC(=O)OC,inactive
25,CS(=O)(=O)c1ccc([C@@H](C[C@H]2CCC(=O)C2)C(=O)Nc2cnccn2)cc1Cl,inactive
26,CCc1nc(N)nc(N)c1-c1ccc(Cl)cc1,inactive
27,CC(=O)S[C@H](C(=O)N[C@H]1Cc2ccccc2[C@H]2CCC[C@@H](C(=O)O)N2C1=O)C(C)C,inactive
28,CCCC(=O)O,inactive
29,CN(C)CCCN(C)CCCN(C)C,inactive
30,CC(N)=O,inactive
